Measurements as given in PubChem BioAssay (NCATS).
Records with an inconclusive call do not appear. Activity calls are given as the source filed them. Calls follow the shape of the dose curve; as a rule, active = well fitted inhibition curve with a large enough effect; inconclusive = small, poorly fitted or top-dose-only effect; inactive = flat fitted curve, though single readings scatter.

Experiments:
[1] = tested on: CRL-7250; assay: Cytotoxic Profiling of Annotated Libraries Using Quantitative High-Throughput Screening (AID 1296008); details: Five cell lines viability, CellTiter-Glo ATP luminescence, 48-72 h; max response: stronger effect = lower value; as to max response: % is scaled to controls: 0 for no effect and ±100 for the full control effect
Outline: (§1)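 Cells exposed to compounds for 48 or 72 hr at 37 degrees Celsius. Viability read as ATP-coupled luminescence with CellTiter-Glo after 10 min at room temperature.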

[2] = tested on: HEK293; assay: as above; details: Five cell lines viability, CellTiter-Glo ATP luminescence, 48-72 h; max response: stronger effect = lower value
Outline: as §1

[3] = tested on: HaCat; assay: as above; details: Five cell lines viability, CellTiter-Glo ATP luminescence, 48-72 h; max response: stronger effect = lower value
Outline: as §1

[4] = tested on: KB-3-1; assay: as above; details: Five cell lines viability, CellTiter-Glo ATP luminescence, 48-72 h; max response: stronger effect = lower value
Outline: as §1

[5] = tested on: NIH3T3; assay: as above; details: Five cell lines viability, CellTiter-Glo ATP luminescence, 48-72 h; max response: stronger effect = lower value
Outline: as §1

[6] = tested on: HACAT; assay: qHTS assay to identify novel small-molecules to repurpose for Merkel cell carcinoma treatment (AID 1296009); details: MCC and control cell lines, CellTiter-Glo viability, 72 h; at 44.8 µM (top of the series) unless noted
Outline: (§2)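 CellTiter-Glo luminescence after 72 hr compound exposure at 37 degree celsius gave cell viability. Libraries NPC and MIPE were run as 8- and 11-point dose responses; RLUs normalized to DMSO (negative) and no-cell (cytotoxicity) controls.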

[7] = tested on: HEK293T; assay: as above; details: MCC and control cell lines, CellTiter-Glo viability, 72 h; series mostly up to 44.8 µM
Outline: as §2
Also: nearly all actives have a fitted effect of over 60% in size.

CC1(C)C(=O)N2c3ccccc3[C@]3(CC(n4cnc5ccccc5c4=O)C(=O)O3)[C@H]2N1O (stereo partly specified)
inactive: outcome [1] | outcome [2] | outcome [3] | outcome [4] | max response [5] 1.65% | outcome [6] inactive [at 17.4 µM] | Potency [7]

CC1=CC(=O)CC(C)(C)C1(O)CCC(C)O (stereo unspecified)
inactive: outcome [1] | outcome [2] | outcome [3] | outcome [4] | max response [5] 2.02% | outcome [6] | Potency [7]

CC1(C)CCC[C@@]2(C)[C@H]1[C@H](O)C=C1COC(=O)[C@@]12O
inactive: outcome [1] | outcome [2] | outcome [3] | max response [4] 4.4% | max response [5] 2.05% | outcome [6] | Potency [7]

Cc1c(N2C(=O)c3ccc(C(=O)O)cc3C2=O)c(=O)n(-c2ccccc2)n1C
inactive: outcome [1] | outcome [2] | outcome [3] | outcome [4] | outcome [5] | outcome [6] | Potency [7]

CCCCS(=O)(=O)Nc1ncnc(OCCOc2ncc(Br)cn2)c1-c1ccc(Br)cc1
inactive: max response [1] -8.77% | outcome [2] | outcome [3] | outcome [4] | max response [5] 1.6% | outcome [6] | Potency [7]

COc1ccc(C(O[C@@H]2O[C@H](CO)[C@@H](O)[C@H](O)[C@H]2O)C(CO)Oc2ccc(/C=C/CO)cc2OC)cc1O (stereo partly specified)
inactive: outcome [1] | outcome [2] | outcome [3] | outcome [4] | outcome [5] | outcome [6] inactive [at 17.4 µM] | Potency [7]

C[C@@H]1CC[C@]2(C)C(C[C@@H](O)[C@H](O)[C@]23CO3)[C@@]1(C)CCc1ccoc1 (stereo partly specified)
inactive: outcome [1] | outcome [2] | outcome [3] | max response [4] 7.33% | max response [5] -3.46% | outcome [6] | Potency [7]

O=C(/C=C/c1ccc(O)cc1)OCC1=CC2OC(=O)C3=CO[C@@H](O[C@@H]4O[C@H](CO)[C@@H](O)[C@H](O)[C@H]4O)[C@H]1[C@@H]32 (stereo partly specified)
inactive: max response [1] -2.07% | outcome [2] | outcome [3] | outcome [4] | max response [5] -2.28% | outcome [6] inactive [at 17.4 µM] | Potency [7]

C[C@H]1[C@H](C)CC[C@]2(C(=O)O[C@@H]3O[C@H](CO)[C@@H](O)[C@H](O)[C@H]3O)CC[C@]3(C(=O)O)C(=CCC4[C@@]5(C)CC[C@H](O[C@@H]6O[C@H](CO)[C@@H](O)[C@H](O)[C@H]6O)C(C)(C)C5CC[C@]43C)[C@H]12 (stereo partly specified)
inactive: max response [1] 3.01% | outcome [2] | outcome [3] | max response [4] 2.34% | max response [5] -5.27% | outcome [6] inactive [at 9.27 µM] | outcome [7] inactive [at 9.27 µM]

C[C@@H]1O[C@@H](O[C@H]2[C@H](O[C@H]3[C@H](O[C@H]4CC[C@@]5(C)C(CC[C@]6(C)C5CC=C5[C@@H]7CC(C)(C(=O)O)C[C@@H](O)[C@]7(C)CC[C@]56C)[C@@]4(C)CO)O[C@H](C(=O)O)[C@@H](O)[C@@H]3O)O[C@H](CO)[C@H](O)[C@@H]2O)[C@H](O)[C@H](O)[C@H]1O (stereo partly specified)
inactive: max response [1] -5.52% | outcome [2] | outcome [3] | outcome [4] | max response [5] -3.63% | outcome [6] inactive [at 9.27 µM] | outcome [7] inactive [at 9.27 µM]

CC1(C)C[C@H]2C3=CCC4[C@@]5(C)CC[C@H](O[C@H]6O[C@H](C(=O)O)[C@@H](O)[C@H](O)[C@H]6O[C@H]6O[C@H](CO)[C@@H](O)[C@H](O)[C@H]6O[C@@H]6O[C@H](CO)[C@@H](O)[C@H](O)[C@H]6O)[C@](C)(CO)C5CC[C@@]4(C)[C@]3(C)CC[C@@]2(C)[C@H](O[C@@H]2OC[C@H](O)[C@H](OC3O[C@H](CO)[C@@H](O)[C@H](O)[C@H]3O)[C@H]2O)[C@@H]1O (stereo partly specified)
inactive: max response [1] 3.94% | outcome [2] | outcome [3] | max response [4] 9.85% | max response [5] 4.34% | outcome [6] inactive [at 9.27 µM] | outcome [7] inactive [at 9.27 µM]

C=C(C)C(=O)O[C@H]1C[C@@](C)(OC(C)=O)[C@@]2(O)CC[C@@](C)(O)[C@H](OC(C)=O)[C@@]23OC(=O)C(COC)=C13
inactive: max response [1] 3.52% | outcome [2] | outcome [3] | max response [4] 6.06% | outcome [5] | outcome [6] inactive [at 17.4 µM] | Potency [7]

O=C1CC(c2ccc([N+](=O)[O-])cc2)=NN1c1ccccc1
inactive: outcome [1] | outcome [2] | outcome [3] | max response [4] 3.45% | max response [5] 2.7% | outcome [6] | Potency [7]

CC(=O)N1CCN(NC(=O)c2ccc(F)cc2)CC1
inactive: max response [1] -0.968% | outcome [2] | outcome [3] | max response [4] 8.34% | max response [5] -3.31% | outcome [6] | Potency [7]

C/C=C/C=C/C=C/C(=O)O[C@@H]1[C@@H](OC)C2=C(C(=O)N(C(C)C(=O)O)C2)[C@@]2(C)CCCC(C)(C)[C@H]12 (stereo partly specified)
inactive: max response [1] -1.32% | outcome [2] | outcome [3] | max response [4] 5.59% | max response [5] 0.76% | outcome [6] inactive [at 17.4 µM] | Potency [7]

C[C@@H]1O[C@@H](O[C@H]2[C@H](OC(C#N)c3ccc(O)cc3)O[C@H](CO)[C@@H](O)[C@@H]2O)[C@H](O)[C@H](O)[C@H]1O (stereo partly specified)
inactive: max response [1] -7.05% | outcome [2] | outcome [3] | outcome [4] | outcome [5] | outcome [6] inactive [at 17.4 µM] | Potency [7]

C=CC1(C)C=C2C(O)CC3C(C)(C(=O)O)CCCC3(C)C2CC1 (stereo unspecified)
inactive: outcome [1] | outcome [2] | outcome [3] | max response [4] 7.58% | max response [5] -5.1% | outcome [6] | Potency [7]

CC1C(=O)CC2C3C(O)CC(C(=O)O)C12CC3(C)C (stereo unspecified)
inactive: outcome [1] | outcome [2] | outcome [3] | max response [4] 3.18% | outcome [5] | outcome [6] | Potency [7]
